Shown are actives, neighbours in structure and some others; about 2% of the full set was active somewhere.
MBNL1-CUG inh = MBNL1-poly(CUG) RNA binding inhibition | Q9NR56 | TR-FRET MBNL1-His/biotin-(CUG)12 binding, 665/545 ratio | Potency, µM (doses to about 57.5 µM), without a hit: at the highest dose activity change, negative = inhibition, actives largely listed as inhibitors | actives 0.036% (n = 280,000); active = well fitted inhibition curve with a large enough effect in the signal ratio, with a control signal flat, not every such curve was filed as active; inconclusive = small, poorly fitted or top-dose-only effect, or effect the other way, or a change in a side signal; inactive = no such curve, though single readings can be large or run the other way; the % refers to the signal ratio; also: % is scaled to controls: 0 for no effect and ±100 for the full control effect
Target sequence (Q9NR56 whole entry, looked up): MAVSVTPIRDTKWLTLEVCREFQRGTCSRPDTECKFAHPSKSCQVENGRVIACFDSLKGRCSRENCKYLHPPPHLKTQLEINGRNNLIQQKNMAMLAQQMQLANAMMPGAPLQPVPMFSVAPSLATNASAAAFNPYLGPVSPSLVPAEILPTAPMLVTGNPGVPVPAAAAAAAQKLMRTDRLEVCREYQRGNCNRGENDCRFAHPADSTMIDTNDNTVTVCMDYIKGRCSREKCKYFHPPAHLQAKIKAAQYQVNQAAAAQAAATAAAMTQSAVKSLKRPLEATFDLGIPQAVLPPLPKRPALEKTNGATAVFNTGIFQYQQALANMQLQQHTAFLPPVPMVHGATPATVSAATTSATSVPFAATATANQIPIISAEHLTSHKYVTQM
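His-tagged MBNL1 binding to biotinylated (CUG)12 RNA was measured by TR-FRET using terbium anti-His antibody (0.055 ng/ul final) and streptavidin-XL665 (5 nM final). Compounds were titrated 92 nM to 58 uM; 60 min at room temperature.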
Glioma ERSR ind = inducers of ER stress response in human glioma cells; Potency, µM, without a hit: at the top dose activation, hits mostly activators; U87-MG GRP78 promoter luciferase reporter, 16 h; actives 0.02% (n = 420,000); also: series mostly up to about 76 µM; % of control where 0% means no effect; nearly all actives have a fitted effect of over 35% in size
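Stably transfected U87-MG glioma cells carrying a GRP78-based luciferase sensor; 16 h compound incubation. Luminescence end-point read 10 min after Bright-Glo addition at room temperature.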
FUS suppressor = suppressors of FUS proteinopathy in yeast; Potency, µM (doses to about 76.6 µM), usual class: activators; actives 0.24% (n = 390,000); S. cerevisiae FUS-expressing, growth rescue, OD600, 24 h;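 also: plate controls were DMSO vehicle for no effect and reference control for full effect; nearly all actives have a fitted effect of over 55% in size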
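S. cerevisiae expressing FUS from galactose induction served as the toxicity model. Growth after 24hr at 30C, read as absorbance at 600 nm, indicates suppression of toxicity; compounds dosed at several concentrations.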
TDP43 rescue = rescues yeast growth from TDP-43 toxicity; TDP-43 expressing yeast growth rescue, BacTiter-Glo, 24 h; Potency, µM (highest dose often 46.1 µM), for inactives: top-dose growth rescue (activation), actives largely listed as activators; actives 1.8% (n = 410,000); also: % of control where 0% means no effect; nearly all actives have a fitted effect of over 50% in size
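Growth rescue of TDP-43-toxic yeast measured as ATP luminescence (BacTiter-Glo). Cells grown to mid-log in raffinose, induced in galactose at OD600=0.02, exposed to compound 24 hr at 30 deg C.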
aSyn yeast inh = inhibitors of alpha-synuclein toxicity in yeast; Potency, µM (doses to about 46.1 µM), for the others: at the highest dose growth rescue (activation), most hits filed as activators; Yeast expressing alpha-synuclein, growth rescue, BacTiter-Glo, 24 h; AID 652106; actives 0.14% (n = 370,000); also: % of control where 0% means no effect; nearly all actives have a fitted effect of over 65% in size
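Readout is rescue of growth in alpha-synuclein-expressing yeast, so inhibitors of toxicity appear as activators. Growth after 24 hr at 30 deg C in galactose medium is quantified by luminescence.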
Abeta rescue = A-beta toxicity reversal in yeast; yeast expressing A-beta42, growth rescue, OD600, 48 h; response scale: 0% DMSO, 100% iron-clioquinol control; Potency, µM (highest dose often 46.1 µM), most hits filed as activators; actives 0.063% (n = 410,000); AID 1347071; also: nearly all actives have a fitted effect of over 55% in size
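Growth rescue measured by 600 nm absorbance after 48 h yeast culture at 30 C with compound. Values normalized between DMSO and an equimolar ferric chloride plus clioquinol control.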
Starred values were filed as active, the others as inactive; i = inactive; ? = inconclusive; / = no result given; [ ] = another dose, or the depositor's remark. Unless noted, calls follow the shape of the dose curve; as a rule, active = well fitted curve in the direction sought with a large enough effect; inconclusive = small, poorly fitted or top-dose-only effect, or another doubt; inactive = no such curve, though single readings can be large; an effect the other way counts as inactive or inconclusive. Potency is read from the fitted curve at half-maximal effect.

SMILES	MBNL1-CUG inh	Glioma ERSR ind	FUS suppressor	TDP43 rescue	aSyn yeast inh	Abeta rescue
COc1ccc2c(c1)CCc1cnc(-n3ncc(C(=O)N(C)CC4CCCN(C)C4)c3C)nc1-2 (configuration not stated)	/	-4%	/	/	/	/
COc1ccccc1OCC(=O)NCCSCc1ccccc1Cl	-5%	-1%	/	21%	3%	i
COC(=O)[C@@H](C)NC(=O)C(Cc1ccc2c(c1)OCO2)NC(C)=O (some centres not stated)	/	/	i	/	/	/
O=C(O)/C=C(/CC(=O)O)C(=O)O	/	-3%	/	/	/	/
O=[N+]([O-])c1nn(-c2ccc3c(c2)OCCO3)n(O)c1=Nc1ccccc1	/	-12%	i	11µM*	-16%	i
CSc1nc(C)cc(C)c1S(=O)(=O)c1ccccc1C	3%	0%	i	11µM*	0%	?
CCCC(=O)c1cc(F)c(N2CCN(CCC#N)CC2)cc1C	-11%	0%	i	2%	1%	i
CCN(CC(=O)NC(C)(C)C)C(=O)COc1c(Cl)cc(Cl)c2ccc(C)nc12	/	2%	i	28µM*	10%	?
Cc1cc2n(n1)C(c1ccsc1)Nc1ccccc1-2 (configuration not stated)	-5%	1%	i	8.9µM*	-20%	i
CCC(=O)Nc1ccc(SC#N)cc1C	3%	-1%	i	11µM*	8%	i
CC(C)Cn1cc(C(=O)N2CCN(c3cccc(Cl)c3)CC2)c2c3ccccc3n(C)c2c1=O	/	-2%	35µM*	-10%	/	i
COc1ccc(-c2nc3sc(CCNS(=O)(=O)c4c(C)cc(C)cc4C)c(C)n3n2)cc1	/	-2%	i	35µM*	/	?
CCCSc1nc2c(c(=O)n1CC)SC(C)C2 (configuration not stated)	22%	-2%	i	22µM*	-10%	i
S=c1[nH]nc(-c2cnccn2)n1-c1ccccc1	-1%	-3%	i	7%	3%	i
COc1cc(OC)cc(-c2c(-c3cccs3)c3cc(-c4ccc(CN5CCOCC5)cc4)ccc3n2C)c1	/	0%	?	22µM*	-14%	i
COc1ccc2c(c1)CC/C(=C/c1ccccn1)C2=O	-5%	-1%	i	?	4%	i
Cc1cc(C)cc(NC(=S)NC(=O)C2CC2)c1	0%	0%	i	11µM*	-1%	i
S=C(Nc1ccccc1Cl)OCCN1CCCC12CCC(c1ccccc1)CC2 (configuration not stated)	/	/	i	/	/	/
Cc1ccc(S(=O)(=O)Nc2cccc3cccnc23)c([N+](=O)[O-])c1	13%	?	i	7.9µM*	18µM*	i
c1ccc(CSc2nc3ncccn3n2)cc1	/	-1%	i	16µM*	-9%[1.84 µM]	i
Cc1ccc(S(=O)(=O)NOCc2ccccc2)cc1	/	2%	i	-16%	18µM*	i
CCN(CCCNC(=O)c1cc2cc3cc(C)ccc3nc2s1)c1cccc(C)c1	/	0%	32µM*	0%	/	i
COc1cc(C=Nn2c(-c3ccc(F)cc3)n[nH]c2=S)ccc1OCc1ccccc1	/	/	i	/	/	/
CC1=C(C)CC2C(C1)C(=O)c1ccc(Br)cc1S2(=O)=O (configuration not stated)	/	-2%	i	5µM*	-3%	i
O=C(C1CCN(S(=O)(=O)c2cccc3cccnc23)CC1)N1CCN(c2ccc(Cl)cc2)CC1	2%	-3%	28µM*	18%	0%	i
SMILES	MBNL1-CUG inh	Glioma ERSR ind	FUS suppressor	TDP43 rescue	aSyn yeast inh	Abeta rescue
CCCNc1nc(Nc2ccc(C)cc2)nc(N2CCCC2)n1	-12%	1%	i	11µM*	1%	i
Cn1c(C(c2cc3ccccc3n2C)c2cc3ccccc3n2C)cc2ccccc21	/	-10%	/	/	/	/
Cc1cccc(Cn2cc(/C=C/[N+](=O)[O-])c3ccccc32)c1	2%	?	i	14µM*	-16%	i
COc1cc(F)c(C2=CC(=O)C[C@H](c3ccc4c(c3)OCO4)C2)cc1F	/	-5%	i	13µM*	-2%	i
c1ccc2c(CCC3CCNCC3)c[nH]c2c1	/	-3%	/	/	/	/
O=S(=O)(NCc1ccccc1)c1ccc(F)cc1Br	-11%	-2%	i	18%	0%	i
O=C(Nc1ccc(-n2cnnn2)cc1)C1CCCCC1	-8%	-2%	i	9%	-3%	i
O=C(c1ccccc1)c1ccc(N2CCN(C(=O)c3ccc(F)cc3F)CC2)c(F)c1	/	-3%	?	22µM*	6%	i
CCCn1nnc(NC(=O)c2ccc(-c3cccc(Cl)c3)o2)n1	2%	-3%	i	13µM*	6%	i
CN1CCN(c2ccc3c(c2)Oc2ccccc2CN(Cc2cn(Cc4cccc(C(F)(F)F)c4)nn2)S3(=O)=O)CC1	/	/	i	/	/	/
COC(=O)c1ccsc1NC(=O)CCc1ccccc1	-1%	1%	i	?	0%	i
CCCCN(C)C(=O)CSc1nnc(-c2cccnc2)n1C1CCCCC1	/	/	i	/	/	/
O=C(Nc1cc(N2CCOCC2)ncn1)c1ccccc1	-8%	35µM*	i	5%	1%	i
CCCOC(=O)c1ccc(NC(=O)COC(=O)C2CCN(c3ccc(C(F)(F)F)cn3)CC2)cc1	/	2%	i	?	0%[1.84 µM]	i
O=C(CN1C(=O)CC(c2ccccc2)=Nc2ccccc21)Nc1ccc(Br)cc1	/	-5%	i	-5%	/	i
CSc1ccccc1NC(=O)c1cc(C(C)C)on1	4%	-3%	i	11µM*	1%	i
O=[N+]([O-])c1cc(Cl)ccc1N1CCOCC1	?	-3%	i	4%	-5%	i
NC(=O)[C@H](Cc1cc2ccccc2s1)NC(=O)[C@@H]1CC2(CC(c3cccc(NC(=O)[C@@H]4CCC(=O)N4)c3)=NO2)CN1C(=O)/C=C/c1c(F)cccc1Cl (some centres not stated)	-7%	-5%	?	10%	-8%	i
Cc1oc(-c2ccccc2NC(=O)C2CCC2)nc1CNC(=O)c1ccc2ccccc2c1	/	1%	/	/	/	/

Screens (PubChem)
